Data reported in PubChem BioAssay (NCATS).
Records with an inconclusive call do not appear. The source made the active and inactive calls. The call rests on the fitted dose curve; in most records, active means well fitted cell-killing curve with a large enough effect; inconclusive means small, poorly fitted or top-dose-only effect, or effect the other way; inactive means flat fitted curve, though single readings scatter.

How the values were obtained:
Assay in all cases: Primary qHTS to identify gynecologic anti-cancer compounds using libraries of approved drugs and bioactive compounds (AID 1345084); further: nearly all actives have a fitted effect of over 55% in size
C33A = conditions: Gynecologic cancer cell panel viability, ATPlite luminescence, 48 h; series mostly up to 57.5 µM
Outline: (§1)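 In this quantitative HTS, cell killing is estimated from loss of ATP-dependent luciferase light. Cells see five compound concentrations over a 48 h exposure.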

CAOV3 = conditions: Gynecologic cancer cell panel viability, ATPlite luminescence, 48 h; series mostly up to 57.5 µM
Outline: as §1

CASKI = conditions: Gynecologic cancer cell panel viability, ATPlite luminescence, 48 h; series mostly up to 57.5 µM
Outline: as §1

Es-2 = conditions: Gynecologic cancer cell panel viability, ATPlite luminescence, 48 h; series mostly up to 57.5 µM
Outline: as §1

HeLa = conditions: Gynecologic cancer cell panel viability, ATPlite luminescence, 48 h; series mostly up to 57.5 µM
Outline: as §1

Hek293T = conditions: Gynecologic cancer cell panel viability, ATPlite luminescence, 48 h, control line for the selectivity index; series mostly up to 57.5 µM
Outline: as §1

JEG-3 = conditions: Gynecologic cancer cell panel viability, ATPlite luminescence, 48 h; series mostly up to 57.5 µM
Outline: as §1

OV90 = conditions: Gynecologic cancer cell panel viability, ATPlite luminescence, 48 h; series mostly up to 57.5 µM
Outline: as §1

PA-1 = conditions: Gynecologic cancer cell panel viability, ATPlite luminescence, 48 h; series mostly up to 57.5 µM
Outline: as §1

SKOV3 = conditions: Gynecologic cancer cell panel viability, ATPlite luminescence, 48 h; series mostly up to 57.5 µM
Outline: as §1

Tov-21-G = conditions: Gynecologic cancer cell panel viability, ATPlite luminescence, 48 h; series mostly up to 57.5 µM
Outline: as §1

Tov112D = conditions: Gynecologic cancer cell panel viability, ATPlite luminescence, 48 h; series mostly up to 57.5 µM
Outline: as §1
On the % scale 0 is the no-effect control and ±100 the full control effect.

CC1CC(=O)C2=C(CCC3(O)C(O)c4c(O)cccc4C(=O)C23O)C1 (stereo not drawn)
inactive: Potency (C33A) | Potency (CAOV3) | Potency (CASKI) | Potency (Es-2) | Potency (HeLa) | Potency (Hek293T) | Potency (JEG-3) | Potency (OV90) | Potency (PA-1) | Potency (SKOV3) | Potency (Tov-21-G) | Potency (Tov112D)

C[C@@H]1O[C@@H](O[C@@H]2CO[C@@H](O[C@H]3CC[C@@]4(C)C(CC[C@]5(C)C4CC=C4[C@@H]6CC(C)(C)CC[C@]6(C(=O)O[C@@H]6O[C@H](CO)[C@@H](O)[C@H](O)[C@H]6O)CC[C@]45C)[C@]3(C)CO)[C@H](O)[C@H]2O[C@@H]2O[C@H](CO)[C@@H](O)[C@H](O)[C@H]2O)[C@H](O)[C@H](O)[C@H]1O (stereo partly drawn)
inactive: activity change, negative = cytotoxicity (C33A) 16.4% [at 11.6 µM] | activity change, negative = cytotoxicity (CAOV3) 15.5% [at 11.6 µM] | activity change, negative = cytotoxicity (CASKI) 3.56% [at 11.6 µM] | activity change, negative = cytotoxicity (Es-2) 19.8% [at 11.6 µM] | activity change, negative = cytotoxicity (HeLa) -1.12% [at 11.6 µM] | activity change, negative = cytotoxicity (Hek293T) -12.7% [at 11.6 µM] | activity change, negative = cytotoxicity (JEG-3) -4.12% [at 11.6 µM] | activity change, negative = cytotoxicity (OV90) -13.3% [at 11.6 µM] | activity change, negative = cytotoxicity (PA-1) -2.56% [at 11.6 µM] | activity change, negative = cytotoxicity (SKOV3) 6.8% [at 11.6 µM] | activity change, negative = cytotoxicity (Tov-21-G) 4.72% [at 11.6 µM] | activity change, negative = cytotoxicity (Tov112D) 0.619% [at 11.6 µM]

C=C1C(=O)O[C@H]2[C@H]1CC/C(C)=C/CC[C@@]1(C)O[C@@H]21
inactive: Potency (C33A) | Potency (CAOV3) | Potency (CASKI) | Potency (Es-2) | Potency (HeLa) | Potency (Hek293T) | Potency (JEG-3) | Potency (OV90) | Potency (PA-1) | Potency (SKOV3) | Potency (Tov-21-G) | Potency (Tov112D)

Cc1cc(C)nc(NS(=O)(=O)c2ccc(NC(=S)NC(=O)COc3ccc(Br)cc3Cl)cc2)n1
inactive: Potency (C33A) | Potency (CAOV3) | Potency (CASKI) | Potency (Es-2) | Potency (HeLa) | Potency (Hek293T) | Potency (JEG-3) | Potency (OV90) | Potency (PA-1) | Potency (SKOV3) | Potency (Tov-21-G) | Potency (Tov112D)

CC(=O)O[C@@H](CO[C@@H]1O[C@H](CO)[C@H](O)[C@H](O)[C@H]1O)[C@]1(C)C=C2CC[C@@H]3C(C)(C)[C@@H](O)CC[C@@]3(C)[C@@H]2CC1
inactive: Potency (C33A) | Potency (CAOV3) | Potency (CASKI) | Potency (Es-2) | Potency (HeLa) | Potency (Hek293T) | Potency (JEG-3) | Potency (OV90) | Potency (PA-1) | Potency (SKOV3) | Potency (Tov-21-G) | Potency (Tov112D)

CC(=O)OC1C(OC(=O)c2ccccc2)C2C(C)(C)CC(=O)CC2(C)C23CCC(C)(C2)C(O)CC13 (stereo not drawn)
inactive: Potency (C33A) | Potency (CAOV3) | Potency (CASKI) | Potency (Es-2) | Potency (HeLa) | Potency (Hek293T) | Potency (JEG-3) | Potency (OV90) | Potency (PA-1) | Potency (SKOV3) | Potency (Tov-21-G) | Potency (Tov112D)

C[C@@H]1CC[C@]2(C(=O)O[C@@H]3O[C@H](CO)[C@@H](O)[C@H](O)[C@H]3O)CC[C@]3(C)C(=CCC4[C@@]5(C)C[C@@H](O)[C@H](O)[C@@](C)(C(=O)O[C@H]6[C@H](O)C[C@@]7(C)C(CC[C@]8(C)C7CC=C7[C@H]9[C@](C(=O)O[C@@H]%10O[C@H](CO)[C@@H](O)[C@H](O)[C@H]%10O)(CC[C@@H](C)[C@@]9(C)O)CC[C@]78C)[C@@]6(CO)C(=O)O)C5CC[C@]43C)[C@@H]2[C@]1(C)O (stereo partly drawn)
inactive: activity change, negative = cytotoxicity (C33A) 2.44% [at 6.55 µM] | activity change, negative = cytotoxicity (CAOV3) 6.22% [at 6.55 µM] | activity change, negative = cytotoxicity (CASKI) 11.5% [at 6.55 µM] | activity change, negative = cytotoxicity (Es-2) -0.958% [at 6.55 µM] | activity change, negative = cytotoxicity (HeLa) -3.59% [at 6.55 µM] | activity change, negative = cytotoxicity (Hek293T) 2.04% [at 6.55 µM] | activity change, negative = cytotoxicity (JEG-3) -2.9% [at 6.55 µM] | activity change, negative = cytotoxicity (OV90) -0.495% [at 6.55 µM] | activity change, negative = cytotoxicity (PA-1) 8.04% [at 6.55 µM] | activity change, negative = cytotoxicity (SKOV3) 17.7% [at 6.55 µM] | activity change, negative = cytotoxicity (Tov-21-G) 0.548% [at 6.55 µM] | activity change, negative = cytotoxicity (Tov112D) 3.01% [at 6.55 µM]

CCNC(=O)Nc1ncc(-c2cc(-c3c(C)cc(OC)cc3C)nc(-c3cnccn3)n2)s1
inactive: Potency (C33A) | Potency (CAOV3) | Potency (CASKI) | Potency (Es-2) | Potency (HeLa) | Potency (Hek293T) | Potency (JEG-3) | Potency (OV90) | Potency (PA-1) | Potency (SKOV3) | Potency (Tov-21-G) | Potency (Tov112D)

Fc1ccc2nc(CCC#Cc3ccccn3)cn2c1
inactive: Potency (C33A) | Potency (CAOV3) | Potency (CASKI) | Potency (Es-2) | Potency (HeLa) | Potency (Hek293T) | Potency (JEG-3) | Potency (OV90) | Potency (PA-1) | Potency (SKOV3) | Potency (Tov-21-G) | Potency (Tov112D)

CC1(C)C2CC=C(COC3OC(COC4OCC(O)(CO)C4O)C(O)C(O)C3O)C1C2 (stereo not drawn)
inactive: Potency (C33A) | Potency (CAOV3) | Potency (CASKI) | Potency (Es-2) | Potency (HeLa) | Potency (Hek293T) | Potency (JEG-3) | Potency (OV90) | Potency (PA-1) | Potency (SKOV3) | Potency (Tov-21-G) | Potency (Tov112D)

COc1c2c(c(C)c3c1C(=O)OC3)OC1(C)CC(O)C34OC(OC)(OC3(C)C)C(O)CC4(C)C1C2 (stereo not drawn)
inactive: Potency (C33A) | Potency (CAOV3) | Potency (CASKI) | Potency (Es-2) | Potency (HeLa) | Potency (Hek293T) | Potency (JEG-3) | Potency (OV90) | Potency (PA-1) | Potency (SKOV3) | Potency (Tov-21-G) | Potency (Tov112D)

CC1OC(OC2CCC3(C)C(CCC4(C)C3CC=C3C5CC(C)(C)CCC5(C(=O)OC5OC(CO)C(O)C(O)C5O)CCC34C(=O)O)C2(C)C)C(O)C(O)C1O (stereo not drawn)
inactive: Potency (C33A) | Potency (CAOV3) | Potency (CASKI) | Potency (Es-2) | Potency (HeLa) | Potency (Hek293T) | Potency (JEG-3) | Potency (OV90) | Potency (PA-1) | Potency (SKOV3) | Potency (Tov-21-G) | Potency (Tov112D)

COC(=O)C[C@H]1C(C)(C)[C@H](OC(C)=O)C2CC3=C4CC(=O)O[C@@H](c5ccoc5)[C@]4(C)CCC3[C@@]1(C)C2=O (stereo partly drawn)
inactive: Potency (C33A) | Potency (CAOV3) | Potency (CASKI) | Potency (Es-2) | Potency (HeLa) | Potency (Hek293T) | Potency (JEG-3) | Potency (OV90) | Potency (PA-1) | Potency (SKOV3) | Potency (Tov-21-G) | Potency (Tov112D)

Cc1ccccc1NC(=O)Nc1ccc(CC(=O)N(C)[C@@H](CC(C)C)C(=O)NCC[C@H](NC(=O)[C@@H]2CCCN2S(=O)(=O)c2cc(Cl)cc(Cl)c2)C(=O)O)cc1
inactive: Potency (C33A) | Potency (CAOV3) | Potency (CASKI) | Potency (Es-2) | Potency (HeLa) | Potency (Hek293T) | Potency (JEG-3) | Potency (OV90) | Potency (PA-1) | Potency (SKOV3) | Potency (Tov-21-G) | Potency (Tov112D)
